From PubChem
Rows were chosen to be rich in hits. Some 4.8% of all compounds tested hit in one or more screens of this group.
DAX1 inh-1: inhibitors of DAX1 repression of SF-1 activated StAR promoter | HEK293T StAR-luciferase reporter, SF-1/DAX-1 repression relief | inhibition, % at 6.8 µM | actives 1.1% (n = 370,000);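 active means inhibition above the mean over all tested compounds plus 3 SD, cut at about 3.6% in these data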;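 further: higher inhibition means more luminescence from relief of DAX-1 repression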
hcDAF12 agonist: activates DAF-12 receptor from parasite H. contortus. HEK293 hcDAF-12 lit1-tk-luc reporter, luminescence; 0% DMSO, 100% Δ7-dafachronic acid. activation, % at 6.8 µM. actives 1.4% (n = 370,000);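 active means activation above the mean of all tested compounds plus 3 SD, cut at about 5.5% in these data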
SMARCA2 activ: activators of SMARCA2 function. MG213 cells, MMTV-luciferase reporter, dexamethasone, overnight. activation, % at 9.1 µM. actives 1% (n = 370,000); in the data active means activation above about 7.8%
hgDAF-12 ag: activates the H. glycines DAF-12 receptor ligand-binding domain; HEK293 GAL4-hgDAF12 UAS-luciferase reporter, agonist luminescence; normalized to butyrate control; activation, % at 6.8 µM; actives 1.8% (n = 370,000);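 active means activation above a cutoff set at the mean of all screened compounds plus 3 SD, cut at about 10% in these data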
ssDAF-12 act: activators of S. stercoralis DAF-12 nuclear receptor; HEK293 ssDAF-12/GRIP1 lit1-tk-luc reporter, luminescence; % of 3 µM dafachronic acid response; activation, % at 6.8 µM; actives 1% (n = 370,000); AID 652126;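 active means activation above the mean over all tested compounds plus 3 SD, cut at about 0.9% in these data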
DAX1 inh-2: NR0B1 (DAX1) inhibition. P51843. HEK293 Gal4-DAX1 luciferase reporter, luminescence. inhibition, % at 6.75 µM. actives 0.99% (n = 340,000). AID 504766;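 active means inhibition above the mean over all tested compounds plus 3 SD, cut at about 4.2% in these data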;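 further: inhibition shows as a rise in luminescence from relieved DAX1 repression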
Target sequence (P51843 207-470 limits assumed): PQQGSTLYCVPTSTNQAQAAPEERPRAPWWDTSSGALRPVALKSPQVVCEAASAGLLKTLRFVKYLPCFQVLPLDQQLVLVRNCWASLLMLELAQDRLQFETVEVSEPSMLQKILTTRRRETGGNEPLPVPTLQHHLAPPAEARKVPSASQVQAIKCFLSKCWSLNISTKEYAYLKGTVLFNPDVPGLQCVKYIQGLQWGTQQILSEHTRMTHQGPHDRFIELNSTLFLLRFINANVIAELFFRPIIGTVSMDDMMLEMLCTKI
Of the large screens only hits and unclear results are named; the others gave an inactive call; ! = not confirmed by another sample.

C=CCn1c(SCc2ccccc2)nc2scc(-c3ccc(C)o3)c2c1=O	none
Cn1c(=O)c2c(nc(N/N=C/c3ccc(OC(=O)c4ccco4)cc3)n2Cc2ccccc2Cl)n(C)c1=O	none (no result: DAX1 inh-1, hcDAF12 agonist, SMARCA2 activ, hgDAF-12 ag, ssDAF-12 act)
O=C(O)C1CC=CCC1C(=O)NCc1ccccc1 (stereo not given)	none
O=C(O)c1cn(CCOc2ccccc2Cl)c2ccccc12	none
Cn1cccc1Cc1nnc(SCC(=O)N2CCOCC2)n1-c1ccc(F)cc1	DAX1 inh-2 4.2
COc1ccc(-c2nc3ccc([N+](=O)[O-])cc3[nH]2)cc1	DAX1 inh-1 4.5, hcDAF12 agonist 6.3, hgDAF-12 ag 19, ssDAF-12 act 1.8
Cc1c(C(=O)N2CCN(C)CC2)oc2ccc(Br)cc12	DAX1 inh-2 5.0
COc1ccc(/C=N/OCC(=O)Nn2c(C)nc3ccccc3c2=O)cc1	none
COc1ccccc1N/N=C(\C#N)C(=N)N1CCOCC1	none
C/C(=N\NC(=O)c1ccccc1F)c1ccc(C#N)cc1	DAX1 inh-2 4.5
S=c1nc2ccccc2c2nc(-c3ccccc3Br)[nH]n12	none
Cc1ccc2cc(CCNC(=O)c3ccco3)c(=O)[nH]c2c1C	DAX1 inh-1 4.4, hcDAF12 agonist 6.5, hgDAF-12 ag 13
O=C1COc2ccc(C(=O)COC(=O)CCSc3ccccc3)cc2N1	none
Cc1ccc(C(=O)Nc2nc(=O)[nH]s2)cc1	DAX1 inh-2 4.4!
Cc1cc(C)cc(NC(=O)c2nnn(Cc3cc(C)ccc3C)c2N)c1	none (no result: DAX1 inh-1, hcDAF12 agonist, SMARCA2 activ, hgDAF-12 ag, ssDAF-12 act)
O=C(Nc1ccc(F)cc1)c1ccccc1F	hcDAF12 agonist 6.3
NC(=O)c1ccc(NC(=O)COC(=O)CC2Sc3ccccc3NC2=O)cc1 (stereo not given)	ssDAF-12 act 1.2
COC(=O)c1sc(NC(=S)NC(=O)c2cccc(Br)c2)nc1C	DAX1 inh-2 4.6
O=C(C[n+]1cccc2ccccc21)c1ccc(Br)cc1	ssDAF-12 act 2.2
O=C(CN1CCCC1)NC(=O)NC1CCCC1	none
NC(=O)c1cnc(Cc2c[nH]c3ccccc23)c(I)c1	ssDAF-12 act 0.9 (no result: DAX1 inh-2)
Oc1ccc(Cl)cc1CNc1cnc2ccccc2c1	none
CC(=O)Nc1ccc(SCC(=O)N(CCC#N)c2cc(C)cc(C)c2)cc1	none
CN(c1ccc(C(=O)NCCc2ccccc2)cc1)S(C)(=O)=O	DAX1 inh-1 4.4
Cc1cccc(-c2ccc3[nH]c4c(c3c2)CCN2C[C@H]3[C@H](C)ON(C)[C@H]3C[C@@H]42)c1	none
Cc1ccn2cc(-c3cccc(NC(=O)CCC(=O)O)c3)nc2c1	none
O=C(Cn1cc2c(n1)CCCCC2)N1CCc2ccccc21	hcDAF12 agonist 6.3
CC(=O)c1sc(NC(=O)c2ccco2)nc1-c1ccccc1	none (no result: DAX1 inh-1, hcDAF12 agonist, SMARCA2 activ, hgDAF-12 ag, ssDAF-12 act)
O=C(CC(=O)c1ccccc1)c1ccccc1	DAX1 inh-1 3.6, hgDAF-12 ag 11
COc1ccc(C)cc1NC(=O)Nc1ccc2c(c1)CCC2	none
CC(=O)c1ccc(OCc2cc(C(=O)N3CC[C@@H]4CCCC[C@H]4C3)no2)cc1	none
Cc1ccc(-c2cc(C(=O)Nc3cc(C)ccc3O)no2)cc1	none
COc1cccc(NC(=O)COc2ccccc2)c1	SMARCA2 activ 7.8
Cc1ccsc1/C=N/NC(=O)c1c[nH]c2ccccc12	hgDAF-12 ag 11
Nc1c(Cl)cc(N=Nc2ccccc2)cc1Cl	ssDAF-12 act 1.0
C=CCn1c(CCCOc2ccc(Cl)cc2Cl)nnc1SCC(=O)Nc1nccs1	none
CCC(=O)Nc1cccc(NC(=S)NC(=O)c2ccc(Cl)cc2Cl)c1	none
Cc1c(OCC(=O)NCCN2CCOCC2)ccc2c3c(c(=O)oc12)CCC3	none
COc1ccc(O)c(C(=O)CC(=O)c2ccc(F)cc2)c1	hcDAF12 agonist 8.1, hgDAF-12 ag 14.8, ssDAF-12 act 1.0
COc1c2c(c(OC)c3c1c(=O)c1ccccc1n3C)OCO2	SMARCA2 activ 7.9
c1ccc(-c2noc(-c3cccnc3)n2)cc1	DAX1 inh-1 3.6, SMARCA2 activ 7.9
Cc1ccc(C2=NN=C(NC(=O)C(F)(F)F)SC2)cc1	hgDAF-12 ag 12, ssDAF-12 act 2.3
COc1ccc(CCNC(=O)COc2ccc(N(C)S(=O)(=O)c3ccc(Cl)cc3)cc2)cc1	none
CCN1C(=O)Nc2cccc3cccc1c23	DAX1 inh-2 4.8
